FBPA coupling cs: coupling enzyme interference in Giardia aldolase counter-screen; coupling enzyme system counterscreen, AmpLite Red fluorescence; activity change, negative = inhibition, % at 58.2 µM, hits read low; actives 0.67% (n = 290,000); in the data active = activity change below about -30%
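First, compound is pin-transferred into glyceraldehyde-3-phosphate coupling-enzyme reagent at 57.5 uM final and held 10 min at RT. Next, substrate, coupling system and AmpLite Red are added. After 20 min RT, fluorescence (525/598 nm) is read.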
Tau fibril FP: inhibitors of human tau fibril formation; AID 1468; K18 P301L tau heparin fibrillization, Alexa594 FP, 6 h; actives 0.39% (n = 280,000); Potency, µM (titrated, usually from 57.7 µM), for the others: at the highest dose activity, negative = inhibition, actives largely listed as inhibitors; also: potency is read from the fitted curve at half-maximal effect; nearly all actives have a fitted effect of over 55% in size
Target sequence (P10636 561-689 P618L limits assumed): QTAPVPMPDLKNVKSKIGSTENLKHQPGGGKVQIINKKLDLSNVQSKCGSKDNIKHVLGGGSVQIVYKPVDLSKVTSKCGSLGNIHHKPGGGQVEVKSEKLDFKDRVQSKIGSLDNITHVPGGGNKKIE
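Quantitative HTS format: compounds meet 15 uM recombinant K18 P301L tau and Alexa 594-tau tracer in 100 mM sodium acetate pH 7; 20 uM heparin triggers fibrillization at 37 C over 6 hr; FP gives the signal.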
Tau fluor cs: counter-screen for tau fibril formation inhibitors; tau K18 P301L Alexa594 fluorescence, heparin fibrillization; Potency, µM (titrated, usually from 57.7 µM), inactives show at the highest dose activity change, negative = decrease; actives 0.93% (n = 280,000); also: potency is read from the fitted curve at half-maximal effect; nearly all actives have a fitted effect of over 55% in size
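Human tau K18 P301L (15 uM unlabeled, 0.24 uM Alexa 594-labeled) in 100 mM sodium acetate pH 7 with 20 uM heparin, 6 hr at 37 C. ThT 30 uM added, 1 hr ambient; Alexa 594 FP and total fluorescence read at 555/632 nm.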
Sfp PPTase inh: inhibitors of Bacillus subtilis Sfp phosphopantetheinyl transferase; Q9F4F7; Biochemical Sfp PPTase activity, qHTS; Potency, µM, for inactives: largest response in the series, negative = inhibition, actives largely listed as inhibitors; actives 3.5% (n = 310,000);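 also: the enzyme is Sfp with the accession as filed and its product quenches rhodamine fluorescence; potency is read from the fitted curve at half-maximal effect; 0% = enzyme reaction without inhibitor and -100% = no enzyme wells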
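Sfp 15 nM + cpd, 15 min RT; start w/ rhodamine-CoA 5 uM, BHQ-2-YbbR 12.5 uM (final); 50 mM Hepes pH 7.6, 10 mM MgCl2, 0.01% NP-40, 0.01% BSA; read 525/598 nm at 0 and 30 min.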
Tau fibril ThT: blocks human tau fibril formation measured by thioflavin T | recombinant tau K18 P301L, heparin-induced fibrillization, ThT fluorescence | Potency, µM (doses to about 57.4 µM), without a hit: at the top dose activity, negative = inhibition, actives largely listed as inhibitors | actives 2.1% (n = 270,000) | AID 1460; also: potency is read from the fitted curve at half-maximal effect; nearly all actives have a fitted effect of over 55% in size
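Using a mix of unlabeled (15 uM) and Alexa 594-labeled (0.24 uM) tau K18 P301L, heparin-triggered fibrillization over 6 hr at 37 C was scored by ThT fluorescence.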
* marks the source's active call; other numbers are inactive results; ? = inconclusive; . = no result given; ! = a repeat was not active; [ ] = dose if it differs, or a comment. An excerpt weighted towards active compounds, which were near 5.2% of everything screened. Unless noted, calls follow the shape of the dose curve; as a rule, active = well fitted curve in the direction sought with a large enough effect; inconclusive = small, poorly fitted or top-dose-only effect, or another doubt; inactive = no such curve, though single readings can be large; an effect the other way counts as inactive or inconclusive. Unless noted, % is scaled to controls: 0 for no effect and ±100 for the full control effect.

SMILES | FBPA coupling cs | Tau fibril FP | Tau fluor cs | Sfp PPTase inh | Tau fibril ThT
CNC(=S)Nc1ccc([N+](=O)[O-])cc1C | -2 | -3% | -9% | -19% | -8%
CCN(CC)c1ccc2c(c1)CCCN2 | 2 | ? | ? | -6% | 25µM*
COc1ccc(-c2cn3c(C)c(C(=O)Nc4ccncc4)sc3n2)cc1 | -18 | -1% | -24% | 45µM* | ?
CCOC(=O)c1c(-c2ccc(C)o2)csc1NC(=S)NC(=O)c1cccs1 | -5 | ? | ? | ? | ?
O=C(O)CCCNC(=O)OCc1ccccc1 | -2 | -11% | -11% | 15% | -10%
CCOc1cccc(-c2c(C(=O)N/N=C(\C)c3ccccn3)nnn2-c2nonc2N)c1 | . | . | . | 32µM* | .
COc1ccc(NS(=O)(=O)c2cc(NC(=O)c3cccs3)ccc2N2CCCC2)cc1 | -1 | ? | 16µM*[quencher] | 21% | -12%
COc1ccc(CNc2ccc(Br)cc2)cc1 | -4 | 8% | ? | 56µM* | ?
O=c1c(-c2ccco2)[n+]([O-])c2ccccc2n1OCc1ccccc1F | 1 | -10% | -12% | -5% | -13%
Cc1cc(C(=O)CSc2ncccn2)c(C)n1Cc1ccco1 | -4 | 1% | 6% | 56µM* | 0%
COc1ccc(OC)c(CNC(=O)c2ccc(C)c(NC(=O)c3nsc4ccccc34)c2)c1 | . | -7% | -25% | . | -5%
COc1ccc(-c2nc3c(c4c2C[C@H](c2ccccc2)OC4)CN(S(=O)(=O)c2ccc(NC(C)=O)cc2)CC3)c(C)c1 | 3 | -6%[11.6 µM] | -6%[11.6 µM] | 8% | 2%[11.5 µM]
O=C(/C=C/c1ccc(F)cc1)NC(=S)N1CCCCC1c1cccnc1 (stereo not drawn) | 6 | -1% | -20% | 50µM* | ?
Cc1ccc(/C=N/N2CCN(C3c4ccccc4-c4ccccc43)CC2)o1 | 2 | -2% | -28% | 18µM* | -25%
CCCC(=O)O[C@]1(C(=O)CCl)[C@H](C)C[C@@H]2[C@H]3CCC4=CC(=O)C=C[C@]4(C)[C@@]3(F)C(=O)C[C@@]21C | . | . | . | 11% | .
OC[C@H](S)CS | . | . | . | 2.2µM* | .
N#CC1=C(S)N(c2ccccc2)C(c2ccco2)NC1=O (stereo not drawn) | 3 | -12% | -10% | ? | 4%
Cc1csc(SCC(=O)NC(=O)NC2CCCC2)n1 | 4 | -3% | 4% | -5% | -3%
CCOc1ccc(OCC)c(C2C(C#N)=C(N)N(c3cccnc3)C3=C2C(=O)CC(C)(C)C3)c1 (stereo not drawn) | -52* | -11% | -4% | 32µM* | ?
CCN(CC)c1ccc(SS(=O)(=O)O)cc1 | 19 | ? | -24% | 45µM* | ?
Cc1ccc(-c2nc3c(c(=O)[nH]c(=O)n3Cc3ccccc3)n2C)s1 | 0 | -8% | -12% | 12% | -13%
CCCCC(CC)Cn1c(O)c(/C=C2\C=NN=C2c2ccccc2)sc1=S (stereo not drawn) | -2 | 18µM* | 0% | 15% | 1%
CCOc1ccc(C(=O)NCc2ccc3c(c2)CCN3C(=O)c2ccc(C)cc2)cc1OCC | . | 8% | -11% | . | -9%
CCN(CC)c1ccc(NC(=O)COC(=O)C23CCC(=O)N2c2ccccc2S3)cc1 (stereo not drawn) | -32* | ? | -20% | 63µM* | -11%
Cn1c(=O)n(C)c2cc(CNCc3ccccc3Cl)ccc21 | . | 3% | -16% | . | -12%
COc1ccc(S(=O)(=O)/N=C2/NC(=O)/C(=C/c3ccco3)S2)cc1 | 21 | ? | -13% | -15% | ?
COC(=O)c1ccc(C2=NOC(C)(c3sc(-c4ccccc4)nc3C)C2)cc1 (stereo not drawn) | -1 | 0% | 6% | 18% | 4%
N#CC1=C(S)N(c2ccc(F)cc2)C2(CCCCC2)NC1=O | 9 | 28µM* | -18% | 20µM* | 32µM*
Cc1cc(O)c(C=O)c2c1C(=O)Oc1c(COC(=O)/C=C/C(=O)O)c(O)c(C(=O)O)c(C)c1O2 | 10 | 3.5µM* | -33% | -52% | 8.9µM*
C[C@@H]1C(c2cccc(Cl)c2)=NN(c2ccc(Br)cc2)[C@H]1C(=O)N1CCOC1=O | -2 | -7% | 14µM*[quencher] | 15% | ?

Bioassay records deposited in PubChem by National Center for Advancing Translational Sciences (NCATS).
